# Results taken from PubChem BioAssay (EPA / NIEHS).
# Results filed as inconclusive are left out. The source made the active and inactive calls. How the source made its calls: active means hit-call score of the fitted dose curve at least 0.9, where 1 is the maximum; inconclusive means response in the unintended direction; inactive means score below 0.9.
# Tests used:
# [1] = target: Sodium channel protein type 1 subunit alpha (Rattus norvegicus) (UniProt P04774); assay: NVS_IC_rNaCh_site2: NovaScreen (NVS) Ion Channel Assay for rat Sodium Channel, Site 2 (NaCh) (AID 2283322);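 further: hit means loss of radioligand binding signal relative to DMSO so AC50 marks displacement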
# Outline: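 Initial duplicate single-point testing at 25 uM, followed by concentration-response runs for actives. Binding of radioligand to rat forebrain membranes quantified after 1 h via filter-based radiodetection.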
# [2] = target: rat Opioid Receptor, Non-selective Binding, Oprm1 (gene 25601) (UniProt P33535); assay: NVS_GPCR_rOpiate_NonSelective: NovaScreen (NVS) G Protein-Coupled Receptor Assay for rat Opioid Receptor, Non-selective Binding (AID 2283318)
# Outline: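 Filter-based radioligand displacement using rat forebrain membrane preparations, measured 1.5 h post-dosing. Single-concentration duplicate screen at 25 uM, follow-up in concentration series; activity taken as signal loss relative to DMSO.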
# [3] = NVS_IC_rCaDHPRCh_L: NovaScreen (NVS) Ion Channel Assay for rat Calcium Channel, Type L, Dihydropyridine Site (CaDHPRCh_L) (AID 2283320)
# Outline: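 Rat cortex membrane preparation; dihydropyridine-site radioligand displacement read 1 h post-dose by filtration and scintillation. Primary single-point screen 25 uM in duplicate, then concentration series to 50 uM maximum; DMSO as negative control.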
# [4] = target: rat Thyrotropin Releasing Hormone Receptor (TRH), Trhr (gene 25570) (UniProt Q01717); assay: NVS_GPCR_rTRH: NovaScreen (NVS) G Protein-Coupled Receptor Assay for rat Thyrotropin Releasing Hormone Receptor (TRH) (AID 2283329);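 further: hit means lower bound tracer signal versus DMSO baseline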
# Outline: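 Rat forebrain membrane prep, radioligand displacement, filter scintillation readout at 4 h. Single conc 25 uM, duplicate; actives retested as concentration series. DMSO = negative control/baseline.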
# [5] = target: rat Glutamate, AMPA Site (AMPA), Gria1 (gene 50592) (UniProt P19490); assay: NVS_LGIC_rAMPA: NovaScreen (NVS) Ligand-Gated Ion Channel Assay for rat Glutamate, AMPA Site (AMPA) (AID 2283324)
# Outline: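 Screening at 25 uM in duplicate preceded concentration series reaching 50 uM for qualifying compounds. Radioligand displacement on rat forebrain membranes, 1 h, filter-based scintillation readout; reduced binding relative to DMSO.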
# [6] = target: human Serotonin, 5-Hydroxytryptamine Receptor 3 (5HT3), HTR3A (gene 3359) (UniProt P46098); assay: NVS_LGIC_h5HT3: NovaScreen (NVS) Ligand-Gated Ion Channel Assay for human Serotonin, 5-Hydroxytryptamine Receptor 3 (5HT3) (AID 2283325)
# Outline: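 Initially tested at 25 uM in duplicate, then up to 50 uM in concentration-response for actives, compounds competed with a radioligand for HEK293-derived human 5-HT3 receptor. Bound counts were measured by filtration and scintillation at 1 h; loss of signal versus DMSO.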
# [7] = target: rat Glutamate, NMDA Agonist Site (GluNMDA), Grin1 (gene 24408) (UniProt P35439); assay: NVS_LGIC_rGluNMDA_Agonist: NovaScreen (NVS) Ligand-Gated Ion Channel Assay for rat Glutamate, NMDA Agonist Site (GluNMDA) (AID 2283327)
# Description: NVS_LGIC_rGluNMDA_Agonist is a biochemical, single-readout assay that uses extracted gene-proteins from Rat forebrain membranes in a tissue-based cell-free assay. Measurements were taken 1 hour after chemical dosing in a 48-well plate.NVS_LGIC_rGluNMDA_Agonist is one of one assay component(s) measured or calculated from the NVS_LGIC_rGluNMDA_Agonist assay. It is designed to make measurements of radioligand binding, a form of binding reporter, as detected with scintillation counting signals by Filter-based radiodetection technology.Data from the assay component NVS_LGIC_rGluNMDA_Agonist was analyzed into 1 assay endpoint. This assay endpoint, NVS_LGIC_rGluNMDA_Agonist, was analyzed in the positive analysis fitting direction relative to DMSO as the negative control and baseline of activity. Using a type of binding reporter, gain-of-signal activity can be used to understand changes in the binding as they relate to the gene Grin1. Furthermore, this assay endpoint can be referred to as a primary readout, because the performed assay has only produced 1 assay endpoint. To generalize the intended target to other relatable targets, this assay endpoint is annotated to the ion channel intended target family, where the subfamily is ligand-gated ion channel. […]
# NCBI gene 24521 = assay: NVS_IC_rKATPCh: NovaScreen (NVS) Ion Channel Assay for rat Potassium Channel, ATP-Sensitive (KATPCh) (AID 2283319)
# Description: NVS_IC_rKATPCh is a biochemical, single-readout assay that uses extracted gene-proteins from Rat cortical membranes in a tissue-based cell-free assay. Measurements were taken 2 hours after chemical dosing in a 48-well plate.NVS_IC_rKATPCh is one of one assay component(s) measured or calculated from the NVS_IC_rKATPCh assay. It is designed to make measurements of radioligand binding, a form of binding reporter, as detected with scintillation counting signals by Filter-based radiodetection technology.Data from the assay component NVS_IC_rKATPCh was analyzed into 1 assay endpoint. This assay endpoint, NVS_IC_rKATPCh, was analyzed in the positive analysis fitting direction relative to DMSO as the negative control and baseline of activity. Using a type of binding reporter, loss-of-signal activity can be used to understand changes in the binding as they relate to the gene Kcnj1. Furthermore, this assay endpoint can be referred to as a primary readout, because the performed assay has only produced 1 assay endpoint. To generalize the intended target to other relatable targets, this assay endpoint is annotated to the ion channel intended target family, where the subfamily is potassium channel. […]
# [8] = target: bovine Gamma-Aminobutyric Acid Type A Receptor BDZ, alpha 5 site (GABARa5), GABRA5 (gene 523515) (UniProt Q08E50); assay: NVS_LGIC_bGABARa5: NovaScreen (NVS) Ligand-Gated Ion Channel Assay for bovine Gamma-Aminobutyric Acid Type A Receptor BDZ, alpha 5 site (GABARa5) (AID 2283323)
# Outline: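 Tested first in duplicate at a single 25 uM, with hits re-run in concentration series to a 50 uM maximum. Bovine hippocampal membranes; specific radioligand displacement measured by filter scintillation counting 1 hr post-dose.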
# [9] = target: rat Gamma-Aminobutyric Acid Type A Receptor, Non-Selective (GABAR-NonSelective), Gabra1 (gene 29705) (UniProt P62813); assay: NVS_LGIC_rGABAR_NonSelective: NovaScreen (NVS) Ligand-Gated Ion Channel Assay for rat Gamma-Aminobutyric Acid Type A Receptor, Non-Selective (GABAR-NonSelective) (AID 2283326)
# Outline: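 Compounds were first screened in duplicate at 25 uM, with actives run as singleton concentration series (max 50 uM). Binding of a radioligand to rat whole-brain GABA-A preparation was measured by filtration and scintillation counting after 1 h, DMSO baseline.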
# Chain of rat Thyrotropin Releasing Hormone Receptor (TRH), Trhr (gene 25570) (Q01717 whole entry, looked up): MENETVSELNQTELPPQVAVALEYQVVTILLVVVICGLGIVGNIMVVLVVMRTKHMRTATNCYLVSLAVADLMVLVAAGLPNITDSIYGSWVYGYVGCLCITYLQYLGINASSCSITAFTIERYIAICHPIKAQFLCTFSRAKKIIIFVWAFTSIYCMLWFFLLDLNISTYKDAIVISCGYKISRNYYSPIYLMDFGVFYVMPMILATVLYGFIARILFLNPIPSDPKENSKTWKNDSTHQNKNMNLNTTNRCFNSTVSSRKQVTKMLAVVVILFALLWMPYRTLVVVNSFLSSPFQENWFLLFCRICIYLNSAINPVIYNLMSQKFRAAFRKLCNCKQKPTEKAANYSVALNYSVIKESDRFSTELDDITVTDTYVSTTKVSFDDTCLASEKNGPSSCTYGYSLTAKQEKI
# Chain of rat Glutamate, AMPA Site (AMPA), Gria1 (gene 50592) (P19490 whole entry, looked up): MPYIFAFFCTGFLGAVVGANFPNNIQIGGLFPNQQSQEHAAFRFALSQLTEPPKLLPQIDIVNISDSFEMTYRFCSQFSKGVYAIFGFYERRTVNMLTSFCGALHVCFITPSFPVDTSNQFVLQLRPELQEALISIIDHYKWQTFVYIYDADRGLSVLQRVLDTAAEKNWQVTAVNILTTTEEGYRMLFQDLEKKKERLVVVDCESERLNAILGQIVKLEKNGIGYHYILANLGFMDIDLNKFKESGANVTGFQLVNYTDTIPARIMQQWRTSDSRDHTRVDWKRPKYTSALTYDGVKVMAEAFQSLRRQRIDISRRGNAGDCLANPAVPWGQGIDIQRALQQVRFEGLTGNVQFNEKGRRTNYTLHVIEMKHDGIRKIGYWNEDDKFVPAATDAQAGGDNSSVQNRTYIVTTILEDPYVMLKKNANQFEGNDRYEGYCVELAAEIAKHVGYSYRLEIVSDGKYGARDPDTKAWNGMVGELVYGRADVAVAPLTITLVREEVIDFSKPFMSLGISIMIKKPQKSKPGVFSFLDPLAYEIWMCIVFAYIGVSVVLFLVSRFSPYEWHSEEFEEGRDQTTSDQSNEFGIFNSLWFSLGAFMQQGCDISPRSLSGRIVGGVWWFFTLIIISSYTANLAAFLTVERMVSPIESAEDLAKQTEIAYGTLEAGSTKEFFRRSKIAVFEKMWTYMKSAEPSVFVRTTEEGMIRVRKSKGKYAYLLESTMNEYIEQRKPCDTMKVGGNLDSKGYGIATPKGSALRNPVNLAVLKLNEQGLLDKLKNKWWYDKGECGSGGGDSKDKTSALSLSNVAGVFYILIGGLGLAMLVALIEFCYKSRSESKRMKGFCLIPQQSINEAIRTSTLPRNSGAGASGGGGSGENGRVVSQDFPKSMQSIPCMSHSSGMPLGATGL
# Chain of rat Opioid Receptor, Non-selective Binding, Oprm1 (gene 25601) (P33535 whole entry, looked up): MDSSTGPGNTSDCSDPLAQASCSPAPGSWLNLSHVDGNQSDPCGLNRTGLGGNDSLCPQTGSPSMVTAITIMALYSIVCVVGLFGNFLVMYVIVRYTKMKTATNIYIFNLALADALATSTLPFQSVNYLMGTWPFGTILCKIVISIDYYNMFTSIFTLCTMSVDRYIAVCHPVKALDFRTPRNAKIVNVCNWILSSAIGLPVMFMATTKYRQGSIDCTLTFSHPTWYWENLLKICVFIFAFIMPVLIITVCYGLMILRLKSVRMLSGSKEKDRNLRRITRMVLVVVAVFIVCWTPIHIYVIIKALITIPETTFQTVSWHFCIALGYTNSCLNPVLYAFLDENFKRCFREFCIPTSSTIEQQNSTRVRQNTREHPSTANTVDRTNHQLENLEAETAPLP
# Chain of human Serotonin, 5-Hydroxytryptamine Receptor 3 (5HT3), HTR3A (gene 3359) (P46098 whole entry, looked up): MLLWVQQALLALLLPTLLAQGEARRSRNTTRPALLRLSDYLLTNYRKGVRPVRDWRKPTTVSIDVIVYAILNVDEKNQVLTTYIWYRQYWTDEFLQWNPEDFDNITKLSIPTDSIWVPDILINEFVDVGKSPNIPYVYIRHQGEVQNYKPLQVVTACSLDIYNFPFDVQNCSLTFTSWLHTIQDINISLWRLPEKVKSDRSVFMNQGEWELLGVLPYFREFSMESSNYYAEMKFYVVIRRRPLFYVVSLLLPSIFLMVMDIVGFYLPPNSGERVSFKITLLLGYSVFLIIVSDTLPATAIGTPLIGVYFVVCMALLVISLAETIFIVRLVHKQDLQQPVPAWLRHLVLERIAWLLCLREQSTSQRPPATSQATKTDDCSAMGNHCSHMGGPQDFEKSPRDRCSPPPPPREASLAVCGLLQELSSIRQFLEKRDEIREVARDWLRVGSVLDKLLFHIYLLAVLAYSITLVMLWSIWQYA
# Chain of bovine Gamma-Aminobutyric Acid Type A Receptor BDZ, alpha 5 site (GABARa5), GABRA5 (gene 523515) (Q08E50 whole entry, looked up): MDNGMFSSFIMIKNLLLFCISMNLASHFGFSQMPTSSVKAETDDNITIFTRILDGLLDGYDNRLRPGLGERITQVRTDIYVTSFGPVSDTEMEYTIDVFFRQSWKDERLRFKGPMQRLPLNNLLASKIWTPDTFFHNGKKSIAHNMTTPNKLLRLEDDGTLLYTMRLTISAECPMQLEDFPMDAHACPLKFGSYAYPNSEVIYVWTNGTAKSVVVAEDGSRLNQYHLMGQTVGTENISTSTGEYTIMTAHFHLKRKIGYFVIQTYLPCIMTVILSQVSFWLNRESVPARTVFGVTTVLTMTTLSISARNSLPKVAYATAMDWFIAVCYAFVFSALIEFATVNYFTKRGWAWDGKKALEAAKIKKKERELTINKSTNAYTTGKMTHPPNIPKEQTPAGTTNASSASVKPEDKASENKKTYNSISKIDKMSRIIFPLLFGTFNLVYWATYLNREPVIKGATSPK
# Chain of rat Gamma-Aminobutyric Acid Type A Receptor, Non-Selective (GABAR-NonSelective), Gabra1 (gene 29705) (P62813 whole entry, looked up): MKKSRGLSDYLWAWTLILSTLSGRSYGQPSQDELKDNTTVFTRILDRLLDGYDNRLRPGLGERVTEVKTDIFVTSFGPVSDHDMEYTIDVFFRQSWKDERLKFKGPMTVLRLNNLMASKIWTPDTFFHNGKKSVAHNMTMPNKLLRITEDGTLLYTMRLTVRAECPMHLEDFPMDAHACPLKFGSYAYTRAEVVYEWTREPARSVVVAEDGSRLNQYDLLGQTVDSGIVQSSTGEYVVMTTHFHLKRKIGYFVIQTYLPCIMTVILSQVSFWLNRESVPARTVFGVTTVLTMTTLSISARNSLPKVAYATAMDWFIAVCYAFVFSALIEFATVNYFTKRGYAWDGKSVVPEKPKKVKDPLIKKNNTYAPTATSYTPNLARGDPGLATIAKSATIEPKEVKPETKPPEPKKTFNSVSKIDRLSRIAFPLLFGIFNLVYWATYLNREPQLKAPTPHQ
compound,measurement,setting,value
CCC(=C(c1ccc(O)cc1)c1ccc(OCCN(C)C)cc1)c1ccccc1,AC50,[1],4.03 µM (active)
CCCOc1sc(C(=O)N2CCC(c3cc(CN)ccc3F)CC2)c(C)c1Br,AC50,[2],11 µM (active)
same,AC50,[3],14.7 µM (active)
same,AC50,[1],1.01 µM (active)
O=c1c(-c2ccc(O)cc2)coc2cc(O)ccc12,outcome,[2],inactive
Cc1ccc(S(=O)(=O)O)c(C)c1,outcome,[4],inactive
CCCOC(=O)c1ccc(O)cc1,AC50,[1],31.2 µM (active)
C#C[C@]1(O)CC[C@H]2[C@@H]3CCC4=CC(=O)CC[C@@H]4[C@H]3CC[C@@]21C,outcome,[4],inactive
NC(=O)N(O)[C@@H]1C=C[C@H](Oc2cccc(Oc3ccc(F)cc3)c2)C1,outcome,[2],inactive
same,outcome,[1],inactive
same,outcome,[5],inactive
same,outcome,[6],inactive
CC[C@H](c1ccc(O)cc1)[C@@H](CC)c1ccc(O)cc1,AC50,[2],5.14 µM (active)
same,outcome,[1],inactive
COCC(C)OCC(C)O (stereo not given),outcome,[2],inactive
Nc1cccc2c(N)cccc12,AC50,[1],18.5 µM (active)
c1ccc2c(c1)Cc1ccccc1-2,outcome,[2],inactive
COC(=O)CCCCC(=O)OC,outcome,[5],inactive
Cc1cc(C)c(O)c(C)c1,outcome,[5],inactive
same,outcome,[7],inactive
CC(=O)CC(C)(C)O,outcome,[2],inactive
same,outcome,[4],inactive
Cc1oc(-c2ccccc2)nc1CCOc1ccc(C[C@H](Nc2ccccc2C(=O)c2ccccc2)C(=O)O)cc1,outcome,[2],inactive
same,AC50,[3],25 µM (active)
same,AC50,[1],25 µM (active)
O=C(O)Cc1cc(I)c(Oc2cc(I)c(O)c(I)c2)c(I)c1,outcome,[2],inactive
same,outcome,[1],inactive
CC(=O)NC1(c2cccc(F)c2)CCN(CC[C@@]2(c3ccc(Cl)c(Cl)c3)CN(c3ccccc3)C(=O)CO2)CC1,AC50,[2],7.82 µM (active)
same,AC50,NCBI gene 24521,4.88 µM (active)
same,AC50,[3],2.24 µM (active)
same,AC50,[1],0.449 µM (active)
CC#C[C@]1(O)CC[C@H]2[C@@H]3CCC4=CC(=O)CCC4=C3[C@@H](c3ccc(N(C)C)cc3)C[C@@]21C,AC50,[2],0.404 µM (active)
same,AC50,[1],6.71 µM (active)
Cc1cc(CCN2CCN(c3nsc4ccccc34)CC2)cc2c1NC(=O)CC2(C)C,outcome,[5],inactive
CCCCCCCC(=O)O,outcome,[2],inactive
same,outcome,[8],inactive
same,outcome,[5],inactive
same,outcome,[6],inactive
CCCCCCCCCCCCc1ccccc1S(=O)(=O)O,AC50,[7],20.1 µM (active)
CCN(CC)CCNc1ccc(CNC=O)c2sc3ccc(OC)cc3c(=O)c12,outcome,[2],inactive
same,AC50,[1],12.7 µM (active)
same,outcome,[9],inactive
CN1CCN(c2ccccc2/C=C2\SCCN(c3ccc(Cl)c(Cl)c3)C2=O)CC1,outcome,[5],inactive
CC[C@H](C)[C@@H](C(=O)O)n1sc2ccccc2c1=O,outcome,[5],inactive
O=C(OCCOCCOC(=O)c1ccccc1)c1ccccc1,outcome,[8],inactive
CCCCCCCCCCCCCC[N+](C)(C)C,AC50,[1],8.44 µM (active)
ClC1=C(Cl)C(Cl)(Cl)C(Cl)=C1Cl,outcome,[2],inactive
same,outcome,[3],inactive
same,outcome,[4],inactive
OC1CCCCC1,outcome,[1],inactive
